# Test results as given in the supplement of paper PMC10127200.
# Structures can show the parent of a compound that is named as a salt.
# System: OVCAR4
# Experiment: Euclidean distance of Cell Painting phenotypic profile (signed KS, 77 features) to DMSO centroid (dimensionless distance); 5 or 10 uM (library dependent); higher = stronger phenotypic change vs DMSO (phenoactivity)
# Details: 48 h
# Method in brief: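 Library compounds were applied at 10 or 5 uM, depending on the library, with 0.1% DMSO final, for 48 h to five cancer lines and a healthy fibroblast line. After staining, cells were imaged confocally at 20X across 9 fields per well, and Harmony extracted 77 features, each scored as a signed Kolmogorov-Smirnov statistic against vehicle wells on the same plate. Phenoactivity is the Euclidean distance between each profile and the median vehicle profile, with profiles first plate-position corrected, correlation-weighted and averaged over replicates at the top dose.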
row,Structure (SMILES),Euclidean distance
1,CCOC(=O)Nc1cc(-c2ccc(C)c(NS(C)(=O)=O)c2)nn2c(C)nnc12 [Bromosporine],2.35
2,CC(C)c1nc(CN(C)C(=O)N[C@@H](CCN2CCOCC2)C(=O)N[C@H](CC[C@H](Cc2ccccc2)NC(=O)OCc2cncs2)Cc2ccccc2)cs1 [Cobicistat (GS-9350)],1.96
3,C=C[C@](C)(O)CC[C@@H]1[C@@]2(C)CCCC(C)(C)[C@@H]2CC[C@@]1(C)O [Sclareol],1.39
4,CCCC1O[C@@H]2C[C@H]3[C@@H]4CCC5=CC(=O)C=C[C@]5(C)[C@H]4[C@@H](O)C[C@]3(C)[C@]2(C(=O)CO)O1 (stereo partly specified) [Budesonide],2.47
5,CO/N=C(\C(=O)N[C@@H]1C(=O)N2C(C(=O)O)=C(COC(C)=O)CS[C@H]12)c1csc(N)n1 [Cefotaxime sodium],0.706
6,O=C(O)Cc1ccccc1Nc1c(Cl)cccc1Cl [Diclofenac Diethylamine],0.97
7,Cc1cc(C(=O)NOCCO)c(Nc2ccc(I)cc2F)n(C)c1=O,1.72
8,CCCCc1ncc(/C=C(\Cc2cccs2)C(=O)O)n1Cc1ccc(C(=O)O)cc1 [Eprosartan Mesylate],1.44
9,Cn1nc(C(C)(C)C)cc1C(=O)N[C@@H](Cc1cccc(Cl)c1)C(=O)NCC#N [Cathepsin Inhibitor 1],1.92
10,C/C=C\c1ccc(O)c(OC)c1 [Isoeugenol],0.903
11,Cc1cc(N2CCN([C@@H]3CN[C@H](C(=O)N4CCSC4)C3)CC2)n(-c2ccccc2)n1 [Teneligliptin hydrobromide],1.33
12,COc1ccc(-c2ccc3c(N4CCOC[C@@H]4C)nc(N4CCOC[C@@H]4C)nc3n2)cc1CO,3.73
13,CC(C)(C)Cn1c(N)nc2ccc(-c3[nH]c(C(C)(C)C)nc3-c3ccc(F)cc3)nc21,3.76
14,CCN1CCN(C(=O)N[C@@H](C(=O)N[C@@H]2C(=O)N3[C@@H]2SC(C)(C)[C@@H]3C(=O)O)c2ccccc2)C(=O)C1=O [Piperacillin Sodium],1.25
15,COc1cc(N2CCC(N3CCN(C)CC3)CC2)ccc1Nc1ncc(Cl)c(Nc2ccccc2S(=O)(=O)C(C)C)n1,3.35
16,OC1CN(CCCOCCc2ccc3sccc3c2)C1 [Edonerpic maleate],0.97

row,Structure (SMILES),Euclidean distance
1,c1cc(CN2CCCNCCNCCCNCC2)ccc1CN1CCCNCCNCCCNCC1 [Plerixafor 8HCl (AMD3100 8HCl)],1.7
2,COc1cc(C(=O)OCCCCNC(=N)N)cc(OC)c1O [Leonurine],0.953
3,C[C@H](Cn1cnc2c(N)ncnc21)OCP(=O)(O)O [Tenofovir],1.07
4,NC(=O)[C@@H]1CSSCCC(=O)N[C@@H](CCCCN=C(N)N)C(=O)NCC(=O)N[C@@H](CC(=O)O)C(=O)N[C@@H](Cc2c[nH]c3ccccc23)C(=O)N2CCC[C@H]2C(=O)N1 [Eptifibatide Acetate],1.36
5,CC[C@H](NC(=O)[C@H](C)NC)C(=O)N1C[C@@H](O)C[C@H]1Cc1c(-c2[nH]c3cc(F)ccc3c2C[C@@H]2C[C@H](O)CN2C(=O)[C@H](CC)NC(=O)[C@H](C)NC)[nH]c2cc(F)ccc12 [Birinapant],1.97
6,C[C@]12CC[C@@H]3c4ccc(O)cc4CC[C@H]3[C@@H]1CC[C@@H]2O [Estradiol],1.04
7,CCOC(=O)c1c(N)sc2c1CCN(Cc1ccccc1)C2 [Tinoridine hydrochloride],1.31
8,Nc1nc2[nH]cc(CCc3ccc(C(=O)N[C@@H](CCC(=O)O)C(=O)O)cc3)c2c(=O)[nH]1 [Pemetrexed Disodium Hydrate],2.8
9,CC[C@]12CCCN3CCc4c(n(c5ccccc45)[C@@](O)(C(=O)OC)C1)[C@@H]32 [Vincamine],1.18
10,O=C(/C=C/c1ccc(O)c(O)c1)c1ccc(O)cc1O [Butein],1.12
11,CC(COc1ccccc1)NC(C)C(O)c1ccc(O)cc1 (stereo unspecified) [Isoxsuprine hydrochloride],1.1
12,Nc1nnc(-c2cccc(Cl)c2Cl)c(N)n1 [Lamotrigine],1.42
13,O=C(O)c1cccnc1 [Nicotinic Acid],1.03
14,CC(C)(CO)[C@@H](O)C(=O)NCCC(=O)O [D-Pantothenic acid],1.11
15,CC1(C)O[C@@H]2C[C@H]3[C@@H]4C[C@H](F)C5=CC(=O)C=C[C@]5(C)[C@@]4(F)[C@@H](O)C[C@]3(C)[C@]2(C(=O)CO)O1 [Fluocinolone Acetonide],2.22
